# Results filed as inconclusive are left out. Entries that show only a call come without a potency. Values without a mark were called inactive. Active and inactive are the calls of the source. Calls follow the shape of the dose curve; as a rule, active = well fitted inhibition curve with a large enough effect; inconclusive = small, poorly fitted or top-dose-only effect; inactive = flat fitted curve, though single readings scatter.
# Tested on: Zika virus NS2B-NS3 protease
# Assay: Primary screen GU AMC qHTS for Zika virus inhibitors (AID 1347154); also: nearly all actives have a fitted effect of over 70% in size
# Conditions: Zika NS2B-NS3 unlinked protease, AMC fluorogenic substrate; series mostly up to 54.1 µM
# In short: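 Unlinked Zika NS2B hydrophilic domain–NS3 protease complex at 25 nM in 10 mM Tris-HCl pH 8.0, 0.01% Tween 20, with an AMC peptide substrate. Fluorescence change (340/450 nm) over 15 min at room temperature, normalized to controls, fitted to 4-parameter Hill.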
# Potency is read from the fitted curve at half-maximal effect.
Compound,Potency,"activity change, negative = inhibition"
Cc1cccc(Nc2ccccc2C(=O)O)c1C,inactive,
Nc1ccc(S(=O)(=O)c2ccc(N)cc2)cc1,inactive,
O=C(O)c1ccccc1C(=O)Nc1ccc(S(=O)(=O)Nc2nccs2)cc1,inactive,
O=c1[nH]c(=O)n([C@H]2C[C@H](O)[C@@H](CO)O2)cc1I,inactive,
Cc1c(NC(C)C)c(=O)n(-c2ccccc2)n1C,inactive,
COc1ccc(C(=O)N2CCN(CC(=O)N3CCOCC3)CC2)cc1,inactive,
CCCCCC(N)=O,inactive,
CCCCCCCCCCCCCCCCCCO,inactive,
Cc1ccc(S(=O)(=O)NC(=O)NC2CCCCC2)cc1,inactive,
FC(F)(F)C(Cl)Br (configuration not stated),inactive,
OCCN1C[C@H](O)[C@@H](O)[C@H](O)[C@H]1CO,inactive,
C[C@@H](c1ncncc1F)C(O)(Cn1cncn1)c1ccc(F)cc1F (some centres not stated),inactive,
NCc1ccc(S(N)(=O)=O)cc1,inactive,
CCc1nnc(NS(=O)(=O)c2ccc(N)cc2)s1,inactive,
Cc1cc(OI)c(C(C)C)cc1-c1cc(C(C)C)c(OI)cc1C,inactive,
CCCCCCCCCCOc1cc2c(=O)c(C(=O)OCC)c[nH]c2cc1OCC,,-1.56% [at 4.99 µM]
C[n+]1ccccc1/C=N/O,inactive,
CC(=O)N[C@H]1[C@H]([C@H](O)[C@H](O)CO)OC(C(=O)O)=C[C@@H]1N=C(N)N,inactive,
O=C1c2ccccc2S(=O)(=O)N1CCCCN1CCN(c2ncccn2)CC1,inactive,

Compound,Potency,"activity change, negative = inhibition"
Cn1c(=O)c2c(ncn2CCO)n(C)c1=O,inactive,
CC(CN(C)C)C(C)(O)Cc1ccc(Cl)cc1 (configuration not stated),inactive,
CCCCCCCCCCCCCCCCC(C(=O)O)C(O)(CC(=O)O)C(=O)O (configuration not stated),4.05 µM (active),
Cc1cc(NC(=O)C2=C(O)c3ccccc3S(=O)(=O)N2C)no1,inactive,
CCCCC1(COC(=O)CCC(=O)O)C(=O)N(c2ccccc2)N(c2ccccc2)C1=O,inactive,
CC[C@H](C)[C@H](N)C(=O)O,inactive,
C[N+]1(C)CCCC(OC(=O)C(O)(c2ccccc2)c2ccccc2)C1 (configuration not stated),inactive,
CC(=O)SC[C@@H](Cc1ccccc1)C(=O)NCC(=O)OCc1ccccc1,inactive,
Cc1cc(C)nc(NS(=O)(=O)c2ccc(N)cc2)n1,inactive,
C/C=C/C(=O)N(CC)c1ccccc1C,inactive,
CCN(CC)CCOC(=O)C(c1ccccc1)c1ccccc1,inactive,
CC(CSC(=O)c1ccccc1)C(=O)N1C[C@@H](Sc2ccccc2)C[C@H]1C(=O)O (some centres not stated),inactive,
C[C@@H]1CCC[C@H](C)N1,inactive,
Cc1cc(-n2nc3ccc(Cl)cc3n2)c(O)c(C(C)(C)C)c1,inactive,
O=C1C(c2[nH]c3ccccc3c2O)=Nc2ccccc21,inactive,
NS(=O)(=O)c1ccc(NC(=O)CCC(=O)O)cc1,inactive,
OC[C@@H](O)[C@@H](O)[C@H](O)[C@H](O)CO,inactive,
CCCCCC(C)N (configuration not stated),inactive,
